{
  "source": "the supplement of paper PMC11219838",
  "data": [
    {"system": "Caenorhabditis elegans L1 (N2)", "assay": "survival and reproduction score of C. elegans L1 (0: 0-10 living worms, 1: 11-20, 2: 21-50, 3: >50, 4: overgrown) (score 0-4); higher = more worms, less nematicidal, active = 1 or less; extreme values may be limits of the assay", "conditions": "60 µM; 6 days; temperature: 20 °C", "procedure,_shortened": "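Each 96-well well received about 20 synchronized N2 L1 worms of C. elegans, E. coli HB101 and liquid NGM, plus compound pinned to 60 µM final (0.6% v/v DMSO). Sealed plates were incubated with shaking at 200 rpm, 20 °C, for 6 days. Survival and reproduction were rated under a dissection microscope as an ordinal score of living worms per well, averaged across biological replicates. The scale spanned 0 (0–10 worms) to 4 (overgrown, starved), and there were two replicates.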", "values": [
      {"smiles": "Fc1ccc(-c2nc(-c3ccc(Br)cc3)no2)cc1", "survival and reproduction score": "3 (inactive)"},
      {"smiles": "O=C(CSc1nnc(-c2ccc(Br)cc2)o1)Nc1cccc2ccccc12", "survival and reproduction score": "4 (inactive)"},
      {"smiles": "O=C(CSc1nnc(-c2ccccc2Cl)o1)NCc1ccco1", "survival and reproduction score": "4 (inactive)"},
      {"smiles": "COc1cccc(-c2noc(-c3cc(C)ccc3C)n2)c1", "survival and reproduction score": "4 (inactive)"},
      {"smiles": "Cc1cc(OCc2nc(-c3ccccc3)no2)ccc1Br", "survival and reproduction score": "4 (inactive)"},
      {"smiles": "Brc1ccc(-c2nc(-c3cccnc3)no2)cc1", "survival and reproduction score": "0 (active)"},
      {"smiles": "Brc1cccc(-c2nc(-c3cccnc3)no2)c1", "survival and reproduction score": "4 (inactive)"},
      {"smiles": "COc1nc(-c2ccc(C)cc2)ccc1-c1noc(-c2ccc(F)cc2)n1", "survival and reproduction score": "4 (inactive)"},
      {"smiles": "CCN(CC)C(=O)CSc1nnc(-c2ccc(Br)cc2)o1", "survival and reproduction score": "4 (inactive)"},
      {"smiles": "Cc1ccc(-c2noc(-c3ccccc3C(=O)N3CCC(C)CC3)n2)cc1", "survival and reproduction score": "4 (inactive)"},
      {"smiles": "Brc1ccc(OCc2nc(-c3cccnc3)no2)cc1", "survival and reproduction score": "4 (inactive)"},
      {"smiles": "COc1ccccc1-c1nnc(SCC(=O)Nc2nc(C)cs2)o1", "survival and reproduction score": "4 (inactive)"},
      {"smiles": "O=C(CSc1nnc(-c2ccncc2)o1)Nc1ccc(Cl)cc1Cl", "survival and reproduction score": "4 (inactive)"},
      {"smiles": "O=C(CSc1nnc(-c2cccnc2)o1)c1ccc(Br)cc1", "survival and reproduction score": "4 (inactive)"},
      {"smiles": "COc1nc(-c2ccc(Cl)cc2)ccc1-c1noc(-c2ccncc2)n1", "survival and reproduction score": "4 (inactive)"},
      {"smiles": "Cc1ccc(OCc2nc(-c3ccc(Br)o3)no2)cc1C", "survival and reproduction score": "4 (inactive)"},
      {"smiles": "Cc1cccc(-c2noc(COc3cc(C)ccc3C)n2)c1", "survival and reproduction score": "2 (inactive)"},
      {"smiles": "O=C(CSc1nnc(-c2cccc(Br)c2)o1)NC1CCCCC1", "survival and reproduction score": "4 (inactive)"},
      {"smiles": "Cc1ccc(-c2nnc(SCc3ccccc3C)o2)cc1", "survival and reproduction score": "4 (inactive)"},
      {"smiles": "Cc1ccc(OCc2nc(-c3ccc(F)cc3)no2)cc1C", "survival and reproduction score": "4 (inactive)"},
      {"smiles": "Fc1cccc(-c2nc(-c3cccnc3)no2)c1", "survival and reproduction score": "0 (active)"},
      {"smiles": "CC1CCN(C(=O)CSc2nnc(-c3cc4ccccc4o3)o2)CC1", "survival and reproduction score": "4 (inactive)"},
      {"smiles": "CN(C(=O)CSc1nnc(-c2ccccc2)o1)c1ccccc1", "survival and reproduction score": "4 (inactive)"},
      {"smiles": "Clc1ccccc1-c1noc(-c2ccncc2)n1", "survival and reproduction score": "4 (inactive)"},
      {"smiles": "Cc1ccc(SCc2nc(-c3ccc(C)cc3)no2)cc1", "survival and reproduction score": "4 (inactive)"},
      {"smiles": "O=C(CSc1nnc(-c2ccncc2)o1)Nc1cc(C(F)(F)F)ccc1Cl", "survival and reproduction score": "4 (inactive)"},
      {"smiles": "COc1cccc(-c2noc(COc3ccc(C)c(C)c3)n2)c1", "survival and reproduction score": "4 (inactive)"},
      {"smiles": "O=C(CSc1nnc(-c2ccccc2)o1)Nc1ccc2ccccc2c1", "survival and reproduction score": "4 (inactive)"},
      {"smiles": "Cc1ccc(OCc2nc(-c3ccncc3)no2)cc1C", "survival and reproduction score": "4 (inactive)"},
      {"smiles": "COc1ccccc1-c1nc(-c2ccc(Cl)cc2)no1", "survival and reproduction score": "4 (inactive)"},
      {"smiles": "CCOc1nc(C)ccc1-c1noc(-c2ccccc2F)n1", "survival and reproduction score": "4 (inactive)"},
      {"smiles": "CN(C)C(=O)c1ccccc1-c1nc(-c2ccccc2Cl)no1", "survival and reproduction score": "4 (inactive)"},
      {"smiles": "COc1ccc(Cl)cc1-c1noc(-c2ccccc2)n1", "survival and reproduction score": "1 (active)"},
      {"smiles": "C=CCSc1nnc(-c2ccc(Br)cc2)o1", "survival and reproduction score": "0 (active)"},
      {"smiles": "COc1ccccc1-c1nnc(SCc2ccc(F)cc2)o1", "survival and reproduction score": "4 (inactive)"},
      {"smiles": "O=C(CSc1nnc(-c2cccc(Br)c2)o1)N1CCCCC1", "survival and reproduction score": "4 (inactive)"},
      {"smiles": "Clc1ccccc1CSc1nnc(-c2ccncc2)o1", "survival and reproduction score": "4 (inactive)"},
      {"smiles": "O=C(CSc1nnc(-c2ccco2)o1)c1ccc(Br)cc1", "survival and reproduction score": "4 (inactive)"},
      {"smiles": "Cc1ccc(C(=O)CSc2nnc(-c3ccco3)o2)o1", "survival and reproduction score": "4 (inactive)"}
    ]}
  ]
}
